INS-1E GSIS act = GLuc luminescence reporter in INS-1E cells, primary screen for activators of glucose-dependent secretion of insulin; INS-1E GLuc reporter insulin secretion, 2-3 h; activation, % at 16.6 µM; AID 743287, 2014; actives 0.61% (n = 370,000);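 active = lowest replicate activation of at least 40%, so every replicate reaches that level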
SIRT5 block = SIRT5 desuccinylase inhibitors, primary screen, biochemical, fluorescence imaging, single point, set 5. NAD-dependent protein deacylase sirtuin-5, mitochondrial (Homo sapiens), Q9NXA8. Purified SirT5, succinyl-peptide AMC, trypsin-coupled fluorescence. actives 1.1% (n = 330,000). inhibition, % at 15 µM; in the data active = inhibition above about 15%
Target sequence (Q9NXA8 whole entry, looked up): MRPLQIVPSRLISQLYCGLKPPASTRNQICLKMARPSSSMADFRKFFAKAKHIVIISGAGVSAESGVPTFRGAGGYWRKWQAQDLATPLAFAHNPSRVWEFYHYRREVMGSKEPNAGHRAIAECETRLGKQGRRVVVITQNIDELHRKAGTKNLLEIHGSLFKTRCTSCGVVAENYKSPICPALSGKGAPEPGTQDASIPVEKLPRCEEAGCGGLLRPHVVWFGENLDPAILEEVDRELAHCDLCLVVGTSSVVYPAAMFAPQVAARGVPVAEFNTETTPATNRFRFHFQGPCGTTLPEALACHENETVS
ERAP1 HTS inh = human ERAP1 aminopeptidase inhibitors, primary screen, biochemical, single point, plate reader; AID 652197, 2013; actives 0.15% (n = 340,000); Endoplasmic reticulum aminopeptidase 1 (Homo sapiens), Q9NZ08; recombinant ERAP1, Leu-AMC fluorescence, 60 min; inhibition, % at 10.7 µM;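 active = mean replicate inhibition of at least 30%, or all replicates individually reaching that 30% level; inactive = mean below 30% and not every replicate reaching it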
Casp6 inh = human caspase-6 inhibitors, primary screen, biochemical, VEID-R110 fluorescence, single point, set 2 | purified caspase-6, Z-VEID-R110 cleavage fluorescence | inhibition, % at 12.5 µM | actives 0.53% (n = 350,000) | AID 686996, 2013;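 active = mean inhibition across replicates at least about 35%, with every replicate also reaching that limit, limit read from the data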
Target sequence (P55212 24-179 limits assumed): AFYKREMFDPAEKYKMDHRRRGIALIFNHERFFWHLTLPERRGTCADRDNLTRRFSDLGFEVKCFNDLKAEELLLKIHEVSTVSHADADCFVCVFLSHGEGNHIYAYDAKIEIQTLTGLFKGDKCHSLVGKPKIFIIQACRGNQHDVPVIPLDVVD
Target sequence (P55212 194-293 limits assumed): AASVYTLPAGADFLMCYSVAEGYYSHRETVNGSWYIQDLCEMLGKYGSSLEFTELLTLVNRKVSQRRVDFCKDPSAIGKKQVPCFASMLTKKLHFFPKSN
FGF22 binding = binders of human FGF22 protein, primary screen, FGF22 synaptogenesis inhibitor project, biophysical, thermal shift, single point. actives 1.5% (n = 340,000). activity (Tm shift, normalised), % at 9.99 µM. Fibroblast growth factor 22 (Homo sapiens), Q9HCT0. recombinant FGF22 thermal shift, SYPRO orange fluorescence; percent of sucrose octasulfate shift, DMSO zero;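 active = mean Tm shift, scaled 0 neutral to 100 positive control, at about 1.3% or above, every replicate too, limit read from the data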
Large screens that a line does not name were inactive. Most compounds without a hit are left out; they make up all but 3.3% or so of the library.

Cc1ccc(C(=O)Oc2ccc(-c3nccc(-c4ccccn4)n3)cc2)cc1	INS-1E GSIS act 56.4 (no result: SIRT5 block, ERAP1 HTS inh, Casp6 inh, FGF22 binding)
COc1ccc(C(=O)C(C)OC(=O)c2nc3nccc(C)n3n2)cc1 (configuration not stated)	Casp6 inh 91
CC1C/C=C/C=C/C=C/C=C/C(O[C@@H]2O[C@H](C)[C@@H](O)[C@H](N)[C@@H]2O)CC2OC(O)(CC(O)CC3OC3/C=C/C(=O)O1)CC(O)C2C(=O)O (some centres not stated)	Casp6 inh 45 (no result: INS-1E GSIS act)
CN(C)c1ncnc2sc(-c3ccccc3)cc12	INS-1E GSIS act 40
CC(=O)N1CCCCN2[C@@H](CO)[C@H](c3ccc(-c4cccc(C(=O)N(C)C)c4)cc3)[C@@H]2C1	none
COC(=O)c1ccc2c(c1)NC(=O)CS2	none
CCCNC(=O)N(C)C[C@@H]1Oc2cc(-c3ccncc3)ccc2S(=O)(=O)N([C@H](C)CO)C[C@H]1C	none
Cc1noc(C)c1C(=O)N1CCC1(C)C(=O)NS(=O)(=O)Cc1cccc(Cl)c1 (configuration not stated)	FGF22 binding 44 (no result: INS-1E GSIS act, SIRT5 block)
COCCNC(C)C(=O)C12CC3CC(CC(C3)C1)C2 (configuration not stated)	none (no result: FGF22 binding)
Cc1ccc(S(=O)(=O)N(C)C[C@@H]2OCCCC[C@H](C)Oc3ccc(NS(=O)(=O)c4ccc(F)cc4)cc3C(=O)N([C@@H](C)CO)C[C@H]2C)cc1	SIRT5 block 19.1
C[C@H]1CCCCO[C@H](CN(C)C(=O)C2CCCCC2)[C@@H](C)CN([C@@H](C)CO)C(=O)c2cc(NC(=O)Nc3cccc4ccccc34)ccc2O1	none
C/C(=N\NC(=O)CO/N=C(\C)c1cccs1)c1ccc(N)cc1	INS-1E GSIS act 45.8 (no result: ERAP1 HTS inh)
CCOc1ncccc1C(=O)OCC(=O)NC1CCCCC1	none
Cc1ccc2c(c1C)NC(C(=O)O)C1CC=CC21 (configuration not stated)	none (no result: SIRT5 block, FGF22 binding)
C[C@@H]1CCCCO[C@H](CN(C)Cc2ccc(C(=O)Nc3ccccc3N)cc2)[C@@H](C)CN([C@@H](C)CO)C(=O)c2cc(N(C)C)ccc2O1	none (no result: SIRT5 block, ERAP1 HTS inh, Casp6 inh, FGF22 binding)
CC1(C(=O)NS(=O)(=O)c2ccc(Cl)s2)CCN1C(=O)C1(c2ccc(Cl)cc2)CCC1 (configuration not stated)	INS-1E GSIS act 59
O=C(CCC1CCCN(C(=O)c2ccc3c(c2)OCO3)C1)NCc1ccc(F)c(F)c1 (configuration not stated)	FGF22 binding 43
O=C(COC(=O)c1ccc(Br)o1)Nc1ncc(Cl)cc1Cl	none
CO[C@@H]1CN(C)C(=O)c2ccc(NC(C)=O)cc2OC[C@H](C)N(C(=O)C2CCC2)C[C@@H]1C	none (no result: FGF22 binding)
CCOC(=O)c1cnn(-c2ncnc3c2cnn3C)c1N	none (no result: SIRT5 block)
CN1CCN(C(=O)CCN2C(=O)S/C(=C/c3ccc(Cl)cc3)C2=O)CC1	FGF22 binding 43.4
O=C(NNc1ccccc1[N+](=O)[O-])Nc1ccc(Cl)c(Cl)c1	SIRT5 block 16.0 (no result: INS-1E GSIS act)
COc1ccc(NC(=O)Nc2ccc3c(c2)C(=O)N([C@H](C)CO)C[C@@H](C)[C@@H](CN(C)Cc2ccc(C(F)(F)F)cc2)O3)cc1	SIRT5 block 20.7
O=C(N=C1SC2CS(=O)(=O)CC2N1c1ccc(F)cc1F)C1CC1 (configuration not stated)	SIRT5 block 17
COc1cccc(NC(=O)c2cccc(C(=O)Nc3cccc(OC)c3)c2)c1	none
C[C@@H]1CN([C@H](C)CO)C(=O)c2cc(NC(=O)Nc3ccc(C(F)(F)F)cc3)ccc2O[C@@H]1CN(C)CC1CC1	none
Cc1nnc(NC(=O)CSc2ccc(-c3ccco3)nn2)s1	Casp6 inh 35.4
COc1ccccc1C(=O)NC(=O)CSc1nncn1C	none
COc1ccc(CNC(=O)CCn2c(=O)oc3ccccc32)c(OC)c1	INS-1E GSIS act 58 (no result: ERAP1 HTS inh)
NS(=O)(=O)c1ccc(Cl)c(C(=O)Nc2ccccc2[N+](=O)[O-])c1	SIRT5 block 17.7
N#C[C@H]1[C@@H](c2ccccc2-c2cccc(F)c2)[C@@H](CO)N1C(=O)NC1CCCC1	none (no result: SIRT5 block, FGF22 binding)
O=C(N/N=C/C1CC=CCC1)c1cc(Br)ccc1O (configuration not stated)	none
COc1ccc(CN(C)C[C@H]2OCCCC[C@H](C)Oc3ccc(NC(=O)CCCN(C)C)cc3C(=O)N([C@H](C)CO)C[C@H]2C)cc1	none
O=C1CN(S(=O)(=O)Cc2ccccc2)C[C@H]2[C@H](c3ccc(C#CCC4CCCC4)cc3)[C@@H](CO)N12	none (no result: FGF22 binding)
C[C@@H]1CN([C@@H](C)CO)C(=O)Cc2cc(NS(=O)(=O)c3ccc(F)cc3)ccc2O[C@H]1CN(C)Cc1ccc(C(F)(F)F)cc1	SIRT5 block 36
CCN(CC)S(=O)(=O)c1ccc(/C=C/C(=O)OCC(=O)Nc2ccc(C(N)=O)cc2)cc1	FGF22 binding 43.3
O=C(NCc1ccccn1)c1ccc([N+](=O)[O-])cc1	none
CN1C(=O)c2cc(NC(=O)c3cccc(F)c3)ccc2OC[C@H]2O[C@@H](CC(=O)N3CCc4ccccc4C3)CC[C@@H]21	none
C[C@H](CO)N1C[C@H](C)[C@H](CN(C)C)Oc2ccc(NC(=O)Nc3cccc4ccccc34)cc2CC1=O	none
O=C(C[C@H]1C=C[C@H](NC(=O)c2ccncc2)[C@H](CO)O1)NCCc1ccncc1	none
CCc1c(C)[nH]c2ccc(OC)cc2c1=S	none
CN(NC(=O)c1ccco1)c1nc2ccccc2nc1C(F)(F)F	FGF22 binding 43.1
CC(C)[C@@H]1C(=O)N[C@H](c2ccc3c(c2)OCO3)CC=CC[C@@H](C)Oc2ccccc2C(=O)N1C (mixture of isomers)	none (no result: SIRT5 block, ERAP1 HTS inh, Casp6 inh, FGF22 binding)
COc1ccccc1C1C2=C(N=c3s/c(=C/c4cccc(OCC(=O)O)c4)c(=O)n31)c1ccccc1CC2 (configuration not stated)	Casp6 inh 38 (no result: INS-1E GSIS act)
C[C@@H]1CN([C@H](C)CO)C(=O)c2cc(NS(=O)(=O)c3cccs3)ccc2O[C@@H]1CN(C)C(=O)NC1CCCCC1	none
CCOC(=O)C1=C(c2ccccc2)N=c2sc(=Cc3cc(OC)c(OC)c(OC)c3)c(=O)n2C1c1cccs1 (configuration not stated)	SIRT5 block 16 (no result: ERAP1 HTS inh)
Cc1cc2cc(CNC(=O)c3cccc([N+](=O)[O-])c3)ccc2n1C	none
Cc1cc(C(=O)Nc2cccc3c2O[C@@H](CN(C)C(=O)NC(C)C)[C@@H](C)CN([C@@H](C)CO)C3=O)n(C)n1	none
CCO[C@H]1OC(C(=O)N2CCN(Cc3ccc4c(c3)OCO4)CC2)=C[C@@H](C)[C@@H]1CCCO	FGF22 binding 9.2
CCCNC(=O)c1cc2c(c(-c3cccc(-c4cccc(OC)c4)c3)n1)[C@H](CCO)N([S@@](=O)C(C)(C)C)C2	SIRT5 block 18
O=C(C[C@@H]1C=C[C@H](NC(=O)c2ccc(F)cc2)[C@@H](CO)O1)NCCc1ccncc1	none

Bioassay records (PubChem)
